Assay results published in PubChem BioAssay (NCATS).
Inconclusive results are not listed. The source made the active and inactive calls. The call rests on the fitted dose curve; in most records, active means well fitted cell-killing curve with a large enough effect; inconclusive means small, poorly fitted or top-dose-only effect, or effect the other way; inactive means flat fitted curve, though single readings scatter.

tested on: HeLa; test: Primary qHTS to identify gynecologic anti-cancer compounds using libraries of approved drugs and bioactive compounds (AID 1345084); details: Gynecologic cancer cell panel viability, ATPlite luminescence, 48 h; series mostly up to 57.5 µM; activity change, negative = cytotoxicity: at the top concentration; further: nearly all actives have a fitted effect of over 55% in size
Outline: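 Luminescence from the ATPlite ATP-monitoring reagent indicates viable cell number; lower signal means cytotoxicity. Cells received compound 16 h after seeding and were exposed for 48 h across five concentrations.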
On the % scale 0 is the no-effect control and ±100 the full control effect.

| Structure (SMILES) | activity change, negative = cytotoxicity |
| --- | --- |
| OC[C@H]1O[C@@H](OC(CCCCc2ccc(O)cc2)CCc2ccc(O)cc2)[C@H](O[C@@H]2OC[C@](O)(CO)[C@H]2O)[C@@H](O)[C@@H]1O (some centres undefined) | -5.71% [at 25.3 µM] (inactive) |
| C=C(C)[C@H]1C[C@@H](O)C(=C)CC[C@@H](O)C(=C)[C@@H](O)C1 | 7.2% (inactive) |
| CN1C(=O)c2ccccc2NC(=O)[C@]12O[C@@H]2c1cccc(O)c1 | -4.89% (inactive) |
| C=C1C(=O)O[C@H]2[C@H]1[C@@H](OC(=O)C(C)CO)C[C@@]1(C)[C@H](O)CCC(=O)[C@H]21 (some centres undefined) | 26.3% [at 38.5 µM] (inactive) |
| N[C@@H](CC(=O)N1CCn2c(nnc2C(F)(F)F)C1)Cc1[nH]nc2c(F)c(F)ccc12 | 10.1% (inactive) |
| CC1=CC(=O)CC(C)(C)C1(O)CCC(C)O (centres undefined) | 2.14% (inactive) |
| O=C(O)Cc1nn(Cc2nc3cc(C(F)(F)F)ccc3s2)c(=O)c2nccnc12 | 3.85% (inactive) |
| CCOC(=O)[C@H](CCc1ccccc1)CC1(C(=O)N[C@H]2CCc3ccccc3N(CC(=O)O)C2=O)CCCC1 | 13.2% (inactive) |
| COc1cc(/C=C/C(=O)OC2[C@H](O)CC(O)(C(=O)O)C[C@H]2O)ccc1O (some centres undefined) | 13.3% [at 38.5 µM] (inactive) |
| Cn1ccnc1CCOC(c1cc2nccc(C(=O)O)c2[nH]1)c1ccccc1Cl (centres undefined) | 16.9% (inactive) |
| C/C=C(\C)C(=O)O[C@H]1[C@H](O)[C@]2(COC(C)=O)[C@H](O)C[C@]3(C)C(=CCC4[C@@]5(C)CC[C@H](O[C@@H]6O[C@H](C(=O)O)[C@@H](O[C@@H]7O[C@H](CO)[C@@H](O)[C@H](O)[C@H]7O)[C@H](O)[C@H]6O[C@@H]6O[C@H](CO)[C@@H](O)[C@H](O)[C@H]6O)[C@](C)(CO)C5CC[C@]43C)[C@@H]2CC1(C)C (some centres undefined) | 15.8% [at 11.6 µM] (inactive) |
| CC1=CCC2C(C)(CO)CCCC2(CO)C1CO (centres undefined) | 1.71% (inactive) |
| COc1cccc2c1CCC[C@H]2CN(C)CCc1ccc2ccoc2c1 | -4.59% (inactive) |
| COC(=O)CC1(O)C(=O)Nc2ccccc21 (centres undefined) | 2.27% (inactive) |
| C=C1CCC2C(C)(C)C(O)CCC2(C)C1CCC(C)CCOC(=O)CCC(=O)O (centres undefined) | -1.1% [at 25.3 µM] (inactive) |
| CC(=O)O[C@H]1C[C@@H]2[C@]3(CC[C@]4(C)[C@@H](C5(C)CCC(C(C)(C)O)O5)[C@@H](O)C[C@@]24C)C[C@@]32CC[C@H](O[C@@H]3OC[C@@H](O)[C@H](O)[C@H]3O)C(C)(C)[C@H]12 (some centres undefined) | -0.836% [at 25.3 µM] (inactive) |
| CCCCS(=O)(=O)Nc1ncnc(OCCOc2ncc(Br)cn2)c1-c1ccc(Br)cc1 | 2.37% (inactive) |
| C[C@@H]1O[C@@H](O[C@H]2[C@H](OC(=O)C34CCC(C)(C)CC3C3=CCC5C6(C)CC(O)C(O[C@@H]7O[C@H](CO)[C@@H](O)[C@H](O)[C@H]7O)C(C)(C(=O)O)C6CCC5(C)C3(CO)CC4)O[C@H](C)[C@H](O)[C@@H]2O)[C@H](O)[C@H](O)[C@H]1O[C@@H]1OC[C@@H](O)[C@H](O)[C@H]1O (some centres undefined) | 10.9% [at 11.6 µM] (inactive) |
| CC1NC(=O)C(Cc2c[nH]c3ccccc23)NC1=O (centres undefined) | -15.2% (inactive) |
| CC(=O)c1c(O)cc2cccc3c2c1CC(C)(O)O3 (centres undefined) | 9.12% (inactive) |
| CC(C#N)C(C)O[C@@H]1O[C@H](CO)[C@@H](O)[C@H](O)[C@H]1O (some centres undefined) | -3.71% (inactive) |
| CC(C)C(=O)O[C@@H]1[C@@H](O)[C@@H](O[C@H]2O[C@H](CO)[C@@H](O)[C@H](O)[C@H]2O)O[C@H](CO)[C@H]1O | -7.35% [at 25.3 µM] (inactive) |
| COc1ccccc1CC(C(=O)O)N(C)C(=O)c1ccccc1 (centres undefined) | -3.59% [at 38.5 µM] (inactive) |
| C/C(=C/CO)CC[C@@H]1[C@@]2(C)CCC[C@](C)(C(=O)O)C2CC[C@@]1(C)O (some centres undefined) | -3.73% [at 38.5 µM] (inactive) |
| COc1cc(C(O)C(CO)Oc2ccc(CCCO[C@@H]3O[C@@H](C)[C@H](O)[C@@H](O)[C@H]3O)cc2OC)ccc1O (some centres undefined) | 9.23% [at 25.3 µM] (inactive) |
| C[C@@H]1O[C@@H](O[C@H]2[C@H](O[C@H]3[C@H](O[C@H]4CC[C@@]5(C)C(CC[C@]6(C)C5CC=C5[C@@H]7CC(C)(C(=O)O)C[C@@H](O)[C@]7(C)CC[C@]56C)[C@@]4(C)CO)O[C@H](C(=O)O)[C@@H](O)[C@@H]3O)O[C@H](CO)[C@H](O)[C@@H]2O)[C@H](O)[C@H](O)[C@H]1O (some centres undefined) | 4.42% [at 11.6 µM] (inactive) |
| CC(=O)O[C@H]1[C@H](Oc2ccccc2COC(=O)C2(O)C=CCCC2=O)O[C@H](CO)[C@@H](O)[C@@H]1O (some centres undefined) | 5.57% [at 25.3 µM] (inactive) |
| NC(=O)[C@H]1CCCCc2c1[nH]c1ccc(Cl)cc21 | 2.31% [at 25.3 µM] (inactive) |
| COc1ccc(/C=C/C(=O)O[C@H]2[C@@H]3C=CO[C@@H](O[C@@H]4O[C@H](CO)[C@@H](O)[C@H](O)[C@H]4O)[C@@H]3[C@@]3(CO)O[C@@H]23)cc1O | -3.66% [at 25.3 µM] (inactive) |
